Screens (PubChem)
LMP1 NFkB inh – inhibitors of Epstein-Barr LMP1-induced NF-kappaB reporter | LMP1-induced NF-kappaB luciferase reporter cells, luminescence | inhibition, % at 12.5 µM | hit rate 0.69% among 350,000; in the data active means inhibition above about 41%; inconclusive means no clear call, values can overlap the other calls;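 further: 0% = neutral control wells and 100% = reference inhibitor control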
LGR2 inh – inhibitors of bursicon-induced Drosophila LGR2 receptor cAMP signaling; HEK293 LGR2, CRE-luciferase, bursicon-stimulated, 4 h; hit rate 0.35% among 380,000; inhibition, % at 9.99 µM;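 active means drop in luminescence signal, shown as inhibition above about 50% in the replicate tests, limit read from the data, passing the limit was not always enough; inconclusive means probably only some replicates passing the limit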;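 further: agonist challenge used bursicon conditioned medium at about half maximal strength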
EWS-Fli inh – inhibitors of EWS/Fli oncoprotein transcriptional activity | AID 651661 | A673 NR0B1-luciferase reporter, viability-normalised | hit rate 0.67% among 350,000 | inhibition, % at 12.6 µM;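 active means mean inhibition of at least 50% after viability correction, with every replicate also passing that limit; inconclusive means mean reaches 50% but only one of two replicates passes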;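 further: firefly luciferase signal divided by Alamar Blue viability fluorescence both relative to DMSO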
TROY signal inh – TROY signaling inhibition. Q293 LMP1-TROYcd NF-kB luciferase reporter, 4 h. inhibition, % at 10 µM. hit rate 0.98% among 360,000. AID 1347056;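 active means compounds whose plate-normalised and pattern-corrected inhibition of the luciferase reporter signal at the single screening dose is 50% or more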
TWEAK-Fn14 inh – inhibitors of TWEAK-Fn14 interaction signaling. hit rate 2% among 360,000. TWEAK-stimulated Fn14 reporter cells, luciferase luminescence, 8 h. inhibition, % at 10 µM; in the data active means inhibition above about 50%
Active calls of the source: *; ? = inconclusive; nt = not tested or not shown; ! = not confirmed by another sample. The list is not random: actives were taken first. Their share in the collection is about 2.5%.

SMILES | LMP1 NFkB inh | LGR2 inh | EWS-Fli inh | TROY signal inh | TWEAK-Fn14 inh
CCN(CC)c1ccc(S(=O)(=O)Nc2cc(Cl)ccc2Cl)cc1NC(=S)NC(=O)C1CCCC1 | 7.6 | 22.4 | 49.4 | 23.1 | 41.6
CN(C)S(=O)(=O)c1ccc(C(=O)Nc2nnc(-c3cccs3)o2)cc1 | 1.0 | 7.6 | 12.0 | -32.5 | -5.2
C[C@@H]1CN([C@H](C)CO)S(=O)(=O)c2ccc(/C=C/c3ccccc3)cc2O[C@H]1CN(C)C(=O)Nc1cc(F)ccc1F | nt | -5.7 | 20.0 | nt | nt
Cc1onc(-c2ccc3c(c2)OCO3)c1-c1ccc2[nH]ccc2c1 | -8.2 | -22.3 | 18.6 | 21.2 | 61.5*
Cc1ccc(C(=O)Nc2ccc3c(c2)OCCO3)cc1 | 43.4* | 66.5* | 69.0* | 42.7 | 84.0*
C[C@@H]1CN([C@H](C)CO)C(=O)c2cc(NC(=O)Nc3ccc4c(c3)OCO4)ccc2O[C@@H](C)CCCCO[C@H]1CN(C)S(C)(=O)=O | nt | 9.3 | -17.5 | nt | nt
C[C@@H]1CN([C@@H](C)CO)C(=O)Cc2cc(NC(=O)Nc3ccc(C(F)(F)F)cc3)ccc2O[C@@H]1CN(C)C(=O)Nc1cccc2ccccc12 | nt | 5.1 | 67.5* | nt | nt
CCC(=O)N1CC[C@@H]2[C@H](CO)Nc3ccc(-c4ccc(C(=O)N(C)C)cc4)cc3[C@@H]21 | nt | 4.0 | -6.6 | nt | nt
COc1ccccc1/C=C/C(=O)c1ccccc1 | -16.9 | -58.1 | -70.1 | -50.9 | 12.0
COc1cccc(-c2ccc3c(c2)[C@@H]2[C@@H](CCN2S(=O)(=O)c2ccccc2OC)[C@@H](CO)N3)c1 | nt | 3.8 | -6.1 | nt | nt
CC(=O)c1ccc(NC(=O)/C(Cl)=C/c2ccccc2)cc1 | -26.5 | -25.3 | -122.5 | 71.2* | 39.7
O=C(N[C@H]1CC[C@@H](CCNS(=O)(=O)c2ccc(Cl)cc2)O[C@@H]1CO)c1cnccn1 | nt | 4.3 | -6.6 | nt | nt
O=C(c1ccccc1)n1c(=S)nc2ccccn21 | 22.3 | nt | nt | 59.6* | 82.4*
COC(=O)CN(c1ccc(C)cc1)S(=O)(=O)c1ccc2c(c1)n(C)c(=O)c(=O)n2C | 2.2 | nt | nt | -50.3 | 0.8
O=C(C[C@H]1CC[C@H]2[C@@H](COC[C@H](O)CN2C(=O)c2ccncc2)O1)NC1Cc2ccccc2C1 | nt | 3.5 | -6.8 | nt | nt
COc1ccc(-n2c(SCC(=O)Nc3cc(C)on3)nc3c(c2=O)SCC3)cc1OC | 3.0 | -13.2 | 4.1 | 5.8 | 6.7
CCC(Oc1ccccc1)C(=O)NC1CCCCCC1 (configuration not stated) | 3.9 | 5.8 | 3.9 | 2.9 | 1.4
CCS(=O)(=O)N1Cc2ccccc2CC1C(=O)N(C)CC(=O)Nc1cccc(F)c1 (configuration not stated) | -2.5 | -24.4 | -45.3 | 58.5* | 21.4
C[C@@H]1CN([C@@H](C)CO)C(=O)c2cc(C#C[C@@H](C)O)cnc2O[C@@H]1CN(C)C(=O)Nc1ccc(F)cc1 | nt | -8.4 | -7.1 | nt | nt
CCOc1ccc(N=Cc2c(C)[nH]n(-c3nc4ccccc4[nH]3)c2=O)cc1 | 2.6 | 63.1* | 0.2 | 13.3 | 30.6
COc1ccc(C(=O)NCCC2=CCCCC2)cc1 | 16.2 | ? | nt | 36.1 | 75.4*
O=C(C[C@H]1CC[C@H]2[C@@H](COC[C@@H](O)CN2C(=O)c2cccnc2)O1)Nc1ccc(-c2ccccc2)cc1 | nt | 7.5 | -6.8 | nt | nt
Cc1ccc(S(=O)(=O)n2nc(OC(=O)c3ccccc3C)cc2N)cc1 | 5.3 | 12.8 | 5.1 | 29.8 | 57.0*
O=C(Nc1ccccc1C(=O)O)c1cc(S(=O)(=O)N2CCCCCC2)ccc1Cl | -0.7 | 7.3 | nt | 30.7 | 0.0
O=C(NCc1ccccc1)C1CC(=O)N(c2ccc(OCC(=O)N3CCCC3)cc2)C1 (configuration not stated) | -1.5 | nt | nt | -18.5 | -1.8
SMILES | LMP1 NFkB inh | LGR2 inh | EWS-Fli inh | TROY signal inh | TWEAK-Fn14 inh
O=C(CSCC(=O)N1CCCCC1)Nc1nc(-c2ccccc2)c(-c2ccccc2)s1 | 15.8 | 8.1 | 8.2 | 7.6 | 51.5*
CCCNC(=O)c1ccc2snnc2c1 | -5.1 | 13.1 | nt | -0.2 | -12.5
Oc1ccc(C=NNC(=S)Nc2ccccc2)nc1 | 51.0* | 6.9 | -0.2 | -39.9 | 19.7
O=c1cc(-c2cccc(F)c2)[nH]c2ccccc12 | 1.2 | -16.8 | 65.6* | 27.0 | -11.0
C[C@@H]1CN([C@@H](C)CO)C(=O)c2cc(/C=C/c3ccccc3)cnc2O[C@H]1CN(C)C(=O)C1CCCCC1 | nt | 9.6 | -4.6 | nt | nt
O=C(C[C@H]1C=C[C@H](NC(=O)C2CCC2)[C@@H](CO)O1)Nc1nccs1 | nt | -4.6 | 0.9 | nt | nt
COc1cc2nc(N3CCNCC3)nc(N)c2cc1OC | -25.9 | nt | nt | -23.4 | -171.7
CCC(=O)N1[C@H](C(=O)NCc2ccccc2F)[C@@H](CO)[C@@H]2Cn3c(cccc3=O)[C@@H]21 | nt | 4.8 | -2.8 | nt | nt
O=C(Nc1ccc(S(=O)(=O)N2CCCC2)cc1)c1ccc(CN2CCc3ccccc3C2)cc1 | 18.0 | 0.0 | nt | 33.4 | 68.3*
C1CCC(C(CC2CCCCN2)C2CCCCC2)CC1 (configuration not stated) | -6.4 | 57.9*! | ? | -4.1 | -12.1
COc1ccc(/C=C2\SC(=O)N(CC(=O)Nc3cccc(C)c3)C2=O)cc1O | -5.1 | -16.5 | 72.0* | -10.1 | -15.8
Cc1ccccc1N(Cc1cc(=O)[nH]c2ccccc12)C(=O)C(C)C | -3.3 | 6.7 | 14.0 | 3.3 | 1.4
CN(C)C(=O)[C@H]1[C@H](CO)[C@H]2Cn3c(ccc(-c4ccccc4F)c3=O)[C@@H]1N2C(=O)c1cccnc1 | nt | 2.9 | -2.1 | nt | nt
CO[C@@H]1CN(C)C(=O)c2cc(NS(=O)(=O)c3cn(C)cn3)ccc2OC[C@H](C)N(CCC(F)(F)F)C[C@@H]1C | nt | -11.7 | -5.5 | nt | nt
NS(=O)(=O)c1cccc(NC(=O)c2ccccc2NS(=O)(=O)c2ccc(F)cc2)c1 | 2.0 | 2.2 | -13.2 | -0.6 | -11.0
c1ccc(-c2noc(-c3ccc4ccccc4c3)n2)nc1 | 82.5* | nt | nt | 85.9* | 105.0*
CC1=NN(c2nc(-c3ccc(C)cc3)cs2)C(=O)C1N=Nc1ccc(C(N)=O)cc1 (configuration not stated) | 12.8 | 13.9 | 54.6* | -12.8 | 28.6
O=C(CCC(=O)NNC(=O)Nc1cccc(Cl)c1)NCc1ccccc1 | 42.3* | -1.0 | 13.6 | -3.8 | -22.7
COC(=O)CCCC[C@@H]1SC[C@@H](NC(=O)OC)[C@@H]1NC(=O)OC | 53.4* | nt | nt | -16.2 | 6.3
Clc1ccc(-c2csc(=Nc3cccnc3)n2CCCn2ccnc2)cc1Cl | 30.0 | nt | 8.0 | 45.6 | 66.0*
COc1cc([C@@H]2C[C@H]3CN(c4ccccc4)C(=O)[C@]34CCCN24)cc(OC)c1OC | 32.6 | 32.6 | 7.6 | -1.2 | -2.6
CCOC(=O)c1nn(-c2c(C)n(C)n(-c3ccccc3)c2=O)cc1O | 4.2 | nt | nt | nt | 61.5*
Cc1ccc2cc(CN(C(=O)c3ccco3)c3ccccc3)c(=O)[nH]c2c1 | 5.1 | nt | nt | 12.1 | -38.3
